# Tested on: PPARa:RXRa (NR concentration 270 nM, RXRa partner concentration 90 nM)
# Assay: PBM binding z-score (relative to random genomic background probes); higher = stronger binding; sequences stand for … in GC…GCGATTGACAGCGTAGAATGAAGG
# Summary of the method: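 On custom Agilent 4×180K arrays, double-stranded probes with 34-nt variable regions carried direct-repeat seeds, single-nucleotide variants, half-site ablations or random human genomic background. Ligand-free nuclear receptor dimers were applied for 1 h, and binding was read with antibodies against each partner (one per run). Binding z-scores come from regression-normalized fluorescence, with the random background probes as reference.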
row,Sequence,PBM binding z-score
1,CCGACTGGGCCAAAGGTTACCATACTCAGTACGA,5.39
2,AGTAAAAGTTCATCTAGGTAACGTAAGATATGCT,4.42
3,CCTTACGGGTCACTGACAGGTTATATCATTTGGA,5.14
4,GCGACTGGGGCATCAGCAGCTTACCATAACTTAA,0.137
5,GCTGCTAGGTCAACTAATGGTCAGCTAAAGCTCG,3.29
6,CCTACTGGGCCACGAAGGGTCATTGATTCAGTGA,3.68
7,ACAGACAGGTGATGAAGGTAACTAAGGCTATCAT,0.196
8,TCTTGTAGATCAAGCAGGTTGAGAAAGCCTGAGT,0.441
9,TCTATTAGTTGATTAGGGCGACCGAAACAGCGGA,0.801
10,CTACCAAGGTGAGCAAGGTCGTTGATTACTATTC,1.59
11,ATCGAAAGGTCGTGAGGTGGGTATACAGAAAGGC,4.96
12,CTCGAAAGGTCGCTTGAGGTGAGTATACGGATAA,4.15
13,CCTTACGGGTCAAGGCTATAGCACGGGTGGTACG,4.88
14,AGAATGAGGTTATTAAGATTAGGGAATTGCGGTC,2.61
15,TCTCGGAGGACTCGAAAGGTCAGAGCTCGACATC,3.21
16,ATCTCTAGGTATAGTTCAGTGAAAGATCGATAGA,0.726
17,CATACTAGGTCACGAAAGGTCAAAGTCGAATGAC,6.39
18,CCTACTGGGCCCAAGGTCATTGATTCCAATGCTC,3.65
19,GGAACGATGGCAAGTTGATAGCAGAGTTTGATGG,-0.654
20,TCTTGTAGATCATAGGTTAAGAAAGCCGAAGCCT,2.8

row,Sequence,PBM binding z-score
1,CGTCCAAGGTCAAAGGCCAGTGAAGAGATGACGG,6.01
2,TCATATAGGTAAACAAGTGAAAGTCCGTAAGTTA,1.58
3,CCTTACGGGTCACTGACAGGTTATAACATTTGGA,5.18
4,ATATGTACGTTATCGGGTCATTCAGTTTGCGCAT,2.67
5,CCTTCTGGGCCAAGGTCATTGATCAGTCAAAGCA,3.75
6,TCTATTCGTTGAAGGGCAACCGACGAGTCCGTTT,1.25
7,CATAGTTGGTCAGGAGGTCACACACCGGATATGA,4.18
8,CGTCCAAGGTCAGCAGGTCAGTGATAGCGACGTG,4.52
9,AACTCTAGGTAACAAGTTCAGTGAAAGAGAGGAC,1.58
10,CCTACTGGGCCATTCAGAGTTCATTGATCATATG,2.28
11,CCTACTGGTCCAAAAAGGTCATTGATGCCGATAA,4.72
12,AGAATGAGGTTAACATCAGGGAAACAGAATACAT,4.3
13,CCTACTGGGCCAAAGGTCATTAATTCCAATGCTC,6.19
14,TAGCCTGGGTCAGATCGGGCCAGTATACGCTATA,1.32
15,ACAGACAGGTGATGGAGGTAACTCAGGCTATCAT,0.109
16,AGAATGAGGTTATTACGATCAGGGAATTGCGGTC,2.66
17,TCCTGTAGATCAATAGAGGTTAAGAAAGTGCGCT,1.74
18,ACAGACAGGTGATGAGGGTAACTCAGGCTATCAT,0.465
19,GCTGCTAGGACAACTGATGGTCAGCTAAAGCTCG,-1.94
20,ACTAGCAGGCCAAGTTTGGGTCACTCGAACAAAG,1.33

# Reference: the supplement of paper PMC6555819
